Source: PubChem
D1 antagonist: antagonists of human D1 dopamine receptor; HEK293 TREx D1 cells, calcium flux, dopamine EC80; hits give low values; activity change, negative = inhibition, % at 10 µM; 3.2% of 360,000 active; AID 504652; in the data active means activity change below about -30%; further: on the % scale 0 is the no-effect control and ±100 the full control effect
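After overnight tetracycline induction at 30 C, force-coupled D1 HEK293 cells took up a no-wash calcium dye at room temperature. Compounds were added and monitored 180 s, and the response to EC80 dopamine was then recorded.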
D1 PAM: human D1 dopamine receptor positive modulation; P21728; HEK293 TREx D1 cells, calcium flux, dopamine EC20 potentiation; potentiation, % at 10 µM; 0.036% of 360,000 active; in the data active means potentiation above about 30%; further: 0% is about no effect
D1 ag: human D1 receptor agonism. P21728. HEK293 T-REx D1 cells, calcium flux, agonist mode. activation, % at 2 µM. 1% of 360,000 active; further: 0% is about no effect
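Agonism was scored from calcium flux recorded over 180 s (1 read/s) after pintool compound addition, following a 10-cycle baseline. Cells were inducible force-coupled HEK293 TREx D1, plated overnight at 30 C and loaded with no-wash calcium dye.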
TRHR PAM: allosterically enhances the human TRH receptor; TRHR cells, fluo-8 calcium fluorescence, EC20 TRH enhancement; P34981; enhancement, % at 2 µM; 0.66% of 360,000 active; in the data active means enhancement above about 30%; further: 0% is about no effect
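Enhancer read-out: after compound pinning and an initial kinetic agonist-mode read, an EC20 of TRH (10 nM final) was injected and fluo-8 calcium signal (Ex 480/Em 530) followed at 1 s/cycle for 100 cycles in TRHR-expressing cells.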
TRHR agonist: agonists of human TRH receptor | P34981 | TRHR cells, calcium flux fluo-8, FDSS agonist mode | activation, % at 2 µM | 0.18% of 360,000 active | AID 493084; further: 0% is about no effect
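TRHR-expressing cells loaded with fluo-8 calcium dye; 23 nL library compound pin-transferred, kinetic FDSS fluorescence (Ex 480/Em 530) recorded about 180 s for agonist-induced calcium release, before a 10 nM TRH EC20 addition for potentiator mode.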
USP1-UAF1 inh: inhibitors of human USP1/UAF1 deubiquitinase; O94782; 0.23% of 390,000 active; Potency, µM (top dose mostly 57.1 µM), for inactives: at the top dose activity change, negative = inhibition, most hits filed as inhibitors; recombinant USP1/UAF1, Ub-Rhodamine cleavage fluorescence; active means well fitted inhibition curve with a large enough effect; inconclusive means small, poorly fitted or top-dose-only effect; inactive means no such curve, though single readings can be large or run the other way; further: potency means the concentration at half of the fitted maximal effect; on the % scale 0 is the no-effect control and ±100 the full control effect; nearly all actives have a fitted effect of over 60% in size
Target sequence (O94782 whole entry, looked up): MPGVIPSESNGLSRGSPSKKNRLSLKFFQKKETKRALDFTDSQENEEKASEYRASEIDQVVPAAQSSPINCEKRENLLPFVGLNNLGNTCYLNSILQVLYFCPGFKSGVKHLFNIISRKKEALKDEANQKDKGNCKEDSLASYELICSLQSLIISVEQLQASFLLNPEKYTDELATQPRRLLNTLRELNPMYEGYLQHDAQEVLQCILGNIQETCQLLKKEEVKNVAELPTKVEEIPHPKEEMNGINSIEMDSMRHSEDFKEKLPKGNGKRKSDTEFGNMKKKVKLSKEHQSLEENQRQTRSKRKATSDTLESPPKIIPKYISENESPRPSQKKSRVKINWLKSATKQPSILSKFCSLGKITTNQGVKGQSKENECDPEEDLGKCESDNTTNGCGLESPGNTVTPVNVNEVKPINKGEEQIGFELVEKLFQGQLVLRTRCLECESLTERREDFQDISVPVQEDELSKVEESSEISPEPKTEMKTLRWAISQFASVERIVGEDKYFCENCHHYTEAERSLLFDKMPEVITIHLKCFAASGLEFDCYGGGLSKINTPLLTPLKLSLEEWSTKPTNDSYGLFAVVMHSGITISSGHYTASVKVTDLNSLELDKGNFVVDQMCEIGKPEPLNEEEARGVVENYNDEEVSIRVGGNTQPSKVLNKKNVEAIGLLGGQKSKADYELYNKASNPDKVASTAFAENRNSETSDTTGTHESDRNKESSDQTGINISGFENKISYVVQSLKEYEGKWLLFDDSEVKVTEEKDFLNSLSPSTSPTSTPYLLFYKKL
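1 nM enzyme complex + cpd, 15 min RT; start with Ub-Rho 150nM final; kinetic fluorescence ex 480/em 540, 6 reads q60 s. Buffer 50mM HEPES pH 7.8, 0.5mM EDTA, 0.1 mg/ml BSA, 1mM TCEP, 0.01% Tween-20.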
Starred values were filed as active, the others as inactive; ? = inconclusive; / = no result shown; ! = not confirmed by another sample. Rows were chosen to be rich in hits. Some 4.4% of all compounds tested hit in one or more screens of this group. Unless noted, no stated cut-off is given here; in the data, active means activation above about 30%; inactive means the rest.

SMILES | D1 antagonist | D1 PAM | D1 ag | TRHR PAM | TRHR agonist | USP1-UAF1 inh
CC(=O)NCC(=O)NNC1CC(=O)N(c2cccc(Cl)c2)C1=O (configuration not stated) | 7 | 31* | 1 | 2 | 1 | -12%
CCCCCn1c(=O)c(F)cn(Cc2ccc(OC)c([N+](=O)[O-])c2)c1=O | 8 | -1 | 1 | 6 | 0 | -23%
Cc1cc(C)cc(-n2c(SCC(=O)NCc3ccc4c(c3)OCO4)nc3ccccc3c2=O)c1 | -37* | -13 | 4 | -3 | -1 | -23%
Cc1cccc(-n2ncc3c(NNC(=O)c4ccccc4Cl)ncnc32)c1 | -1 | 0 | -1 | 3 | 0 | ?
O=C(NCc1ccccc1Br)c1ccc2c(c1)nc1n2CCOC1 | -1 | -1 | 0 | -1 | 0 | -4%
Cc1oc(-c2ccccc2Cl)nc1CSc1nc2ncccc2[nH]1 | 4 | -1 | -1 | -6 | -1 | -13%
COc1ccc(CNc2nc3c(-c4ccc(C)cc4)nnn3c3ccccc23)cc1 | -34* | 1 | 4 | 44* | 0 | -26%
O=S(=O)(NCCc1ccc(Cl)cc1)c1ccc(N2CCCCS2(=O)=O)cc1 | -35* | 1 | 13 | 4 | 0 | -6%
C/C(=N/NC(=O)c1ccccc1)C(=O)O | -31* | -1 | 0 | 28 | 0 | -16%
CCN(CC)c1ccc2cc(S(=O)(=O)c3ccc(C)cc3)c(=O)oc2c1 | -3 | 2 | 120* | -1 | 0 | ?
CCOc1ccc(-n2c(=O)c3c(C)c(C)sc3n(CC(=O)N3CCC(C)CC3)c2=O)cc1 | -4 | 2 | -1 | -8 | -1 | -1%
Cc1ccc([C@@H]2C[C@H]3CN(Cc4cccc(Cl)c4)C(=O)[C@]34CCCN24)o1 | 15 | 0 | 1 | -2 | -2 | -17%
Cc1ccc(/C=C/C(=O)N2CCN(c3ncccn3)CC2)o1 | -43* | -5 | 2 | 0 | 0 | -5%
Cc1ccc(-n2ncc3c(NCCc4ccccc4)ncnc32)cc1Cl | -36* | -3 | 7 | 7 | 0 | -30%
Cc1ccc2c(c1)c1c3n2CCN(C(=O)c2cccc(C(F)(F)F)c2)C3CCC1 (configuration not stated) | 10 | 0 | 0 | 0 | 1 | -19%
COc1cc([N+](=O)[O-])ccc1NC(=O)Cc1ccc(C)cc1 | / | -11 | -1 | -6 | 0 | -16%
O=C(COc1ccccc1)NCC1(N2CCCCC2)CCCCC1 | -66* | 3 | -1 | 5 | 0 | 1%
CC(C(=O)Nc1cccc([N+](=O)[O-])c1)[n+]1ccccc1 (configuration not stated) | -2 | 0 | 0 | 31* | 1 | -5%
COCc1cc(C)n(CC(=O)Nc2cccc(C(C)=O)c2)c(=O)c1C#N | -9 | -3 | 0 | 3 | 0 | -19%
CC(=O)c1cccc(NC(=O)NCCc2c[nH]c3ccccc23)c1 | -12 | 13 | 5 | -1 | -1 | -9%
COc1ccc(C(=O)NC(=S)Nc2ccc(CN3CCOCC3)cc2)cc1 | -1 | -3 | 5 | 1 | 1 | -16%
CC(Cl)OC(=O)Nc1cccc2cccnc12 (configuration not stated) | 0 | 5 | 0 | -4 | 1 | /
COc1ccccc1-c1nc(-c2ccc(Br)o2)no1 | -35*! | 1 | 4 | 24 | 1 | -7%
CCOc1ccc(-c2nn(CC(=O)NC3CCCC3)c3c2cnc2ccc(F)cc23)cc1 | 1 | -5 | 4 | 4 | -1 | -28%
O=C(COC(=O)c1nc(Cl)ccc1Cl)NC1CCCCCC1 | -31* | -4 | 9 | 1 | 0 | -17%
SMILES | D1 antagonist | D1 PAM | D1 ag | TRHR PAM | TRHR agonist | USP1-UAF1 inh
Cc1ccc(OC(=O)c2cccc(S(=O)(=O)N3CCN(C)CC3)c2)c(Br)c1 | -32* | -10 | 6 | -5 | 0 | 1%
COc1cccc(N2CCN(C(=O)c3cc(C)oc3C)CC2)c1 | -43* | -1 | 1 | -5 | 0 | -2%
O=C(C1CC(=O)N(C2CCCC2)C1)N1CCC(Cc2ccccc2)CC1 (configuration not stated) | -38* | -14 | 7 | 8 | -1 | -13%
O=C(CN1CCN(S(=O)(=O)c2ccccc2)CC1)Nc1ccc2c(c1)OCO2 | -32* | -7 | 0 | -6 | 0 | -8%
O=C1CCc2cc(NS(=O)(=O)c3ccccc3)cc3c2N1CCC3 | 5 | -4 | 6 | -4 | -1 | -26%
O=C(Cc1ccc(F)cc1)NCc1nc2cccnc2n1Cc1ccc(F)cc1 | -1 | -2 | 0 | 3 | 0 | 0%
CCOC(=O)c1c(NC(=O)c2cc(CC)on2)sc(C)c1C | 0 | 0 | 4 | 4 | 1 | ?
CCOc1ccccc1NC(=O)N1CCC(C(=O)c2ccc(F)cc2)CC1 | / | 4 | -1 | -5 | -1 | -18%
CC(=O)Nc1cccc(NC(=O)C(=O)NCCc2sc(-c3ccccc3)nc2C)c1 | -40* | -6 | 9 | -1 | 0 | -24%
CCCCN(C)CCNC(=O)C1CCN(c2nc3ccc(CC)cc3s2)CC1 | -55* | 1 | 65* | 7 | 3 | -25%
CC(C)(C)c1ccc(NC(=O)c2ccsc2)cc1 | -31* | -4 | -1 | -4 | 0 | -11%
COc1cc(NC(=O)Cn2nc(C(F)(F)F)c3c2CCC3)cc(OC)c1OC | -19 | -2 | 17 | 5 | 0 | -6%
Cc1noc(C)c1COc1ccccc1C(=O)N(C)CC(=O)Nc1ccc(F)cc1 | -21 | 34* | 1 | 3 | 0 | 0%
Cc1csc(=O)n1CC(=O)OCC(=O)Nc1ccc(F)c(F)c1 | -1 | -5 | 10 | 33* | 0 | 3%
COc1ccc(C2=CC(=O)C[C@H](c3ccc(OC)cc3)C2)cc1 | -37* | -3 | 6 | 4 | 0 | -35%
CCN(CC)S(=O)(=O)c1ccc(Cl)c(C(=O)NC2CCN(Cc3ccccc3)CC2)c1 | -8 | -5 | 6 | -1 | 0 | -14%
COc1ccc(N(C)S(=O)(=O)c2cccc(C(=O)NC3=NCCS3)c2)cc1 | -39* | -11 | 9 | 1 | -1 | 5%
O=C(N=C1SCC(=O)N1c1ccccc1Cl)c1ccco1 | -33* | -13 | 7 | 12 | 0 | ?
Cc1cccc(N2C(N)=C(C#N)C(C#N)(C#N)C2c2ccccc2)c1 (configuration not stated) | 10 | 4 | -1 | 4 | 0 | -19%
